Screening data (PubChem BioAssay)
An excerpt weighted towards active compounds, which were near 22% of everything screened.
LmPK inhibitor: blocks Leishmania mexicana pyruvate kinase activity. purified LmPK, Kinase-Glo ATP luminescence, 1 h. Potency, µM (highest dose often 57.5 µM), without a hit: at the highest dose activity change, negative = inhibition, most hits filed as inhibitors. hit rate 0.37% among 290,000. AID 1721; also: potency is read from the fitted curve at half-maximal effect; % is scaled to controls: 0 for no effect and ±100 for the full control effect
Target sequence (Q27686 whole entry, looked up): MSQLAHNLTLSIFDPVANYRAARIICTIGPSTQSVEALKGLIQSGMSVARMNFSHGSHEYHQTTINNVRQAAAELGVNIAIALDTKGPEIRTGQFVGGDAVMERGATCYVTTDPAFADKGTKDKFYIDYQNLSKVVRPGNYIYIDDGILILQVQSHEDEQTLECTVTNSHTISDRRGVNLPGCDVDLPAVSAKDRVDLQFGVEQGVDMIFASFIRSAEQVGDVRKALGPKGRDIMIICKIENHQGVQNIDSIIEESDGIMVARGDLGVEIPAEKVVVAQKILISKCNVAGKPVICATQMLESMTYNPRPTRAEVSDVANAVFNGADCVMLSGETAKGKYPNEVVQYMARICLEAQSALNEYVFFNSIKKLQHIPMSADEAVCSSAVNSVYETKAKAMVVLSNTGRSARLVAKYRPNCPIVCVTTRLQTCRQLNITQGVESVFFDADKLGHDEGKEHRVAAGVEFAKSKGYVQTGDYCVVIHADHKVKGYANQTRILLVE
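Purified LmPK (0.1 nM) with 0.5 mM PEP and 0.1 mM ADP in imidazole buffer pH 7.2 with MgCl2/KCl, 1 h at room temperature. ATP formed was read by luciferase luminescence and normalized to no-enzyme and uninhibited controls.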
CHX counter: counter-screen for Shiga toxin inhibitors: cycloheximide protein synthesis inhibition | AID 2314 | max response, % | cell reporter, cycloheximide protein synthesis inhibition counterscreen | hit rate 12% among 300,000; in the data active = max response mostly above about 13%, no sharp cut-off; inactive = mostly below about 14%; also: read at 38.3 µM for the half of the compounds with a filed dose; 0% is about no effect
Pf growth 96h: P. falciparum growth inhibition at 96 hours | P. falciparum luciferase reporter growth, 96 h | Potency, µM (top dose mostly 28.7 µM), for the others: at the highest dose activity change, negative = inhibition, usual class: inhibitors | hit rate 6.9% among 320,000 | AID 504834; also: potency is read from the fitted curve at half-maximal effect; % is scaled to controls: 0 for no effect and ±100 for the full control effect
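P. falciparum expressing integrated firefly luciferase, in erythrocytes at 2% hematocrit, 0.05% parasitemia, incubated with compounds 96 h at 37 C, 5% CO2. Growth inhibition read as loss of luminescence; two-generation exposure targets delayed-death apicoplast inhibitors.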
Shiga toxin inh: Shiga toxin inhibition; Vero cells, Shiga toxin protein synthesis inhibition reporter; inhibition, % at 38.7 µM; hit rate 9.2% among 290,000; AID 2315; in the data active = inhibition mostly above about 28%, no sharp cut-off; inactive = mostly below about 43%; also: 0% is about no effect
Pf growth 48h: P. falciparum growth inhibition at 48 hours (one generation). P. falciparum luciferase growth in erythrocytes, 48 h. Potency, µM (doses to about 28.7 µM), for inactives: at the top dose activity change, negative = inhibition, usual class: inhibitors. hit rate 5.9% among 310,000; also: potency is read from the fitted curve at half-maximal effect; % is scaled to controls: 0 for no effect and ±100 for the full control effect
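A one-generation exposure of luciferase-tagged malaria parasites in RPMI 1640/Albumax erythrocyte culture, 37 C and 5% CO2. Inhibition is inferred from decreased luminescence after adding detection reagent.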
Active calls of the source: *; u = inconclusive; x = no result given; [ ] = remark or other dose. Unless noted, calls follow the shape of the dose curve; as a rule, active = well fitted inhibition curve with a large enough effect; inconclusive = small, poorly fitted or top-dose-only effect, or another doubt; inactive = no such curve, though single readings can be large or run the other way.

SMILES	LmPK inhibitor	CHX counter	Pf growth 96h	Shiga toxin inh	Pf growth 48h
COc1cccc(C(=O)O/N=C2\CCS(=O)(=O)c3sccc32)c1	-1.5%	9.4	3.2%	16.1	4.0%
CC1CCC(N2CCN(C(=O)c3ccccc3F)CC2)CC1 (configuration not stated)	5.2%	-2.2	11.7µM*	7.5	0.2%
COc1ccccc1N1CCN(Cc2ccco2)CC1	-0.3%	16.5	-1.2%[5.75 µM]	26.2	2.33µM*
Cn1c(CCNC(=O)c2ccco2)nc2cc(NC(=O)C3CCCCC3)ccc21	-0.1%	11.9*	u	36.6*	23.8%
C/C(=N\NC(=O)c1cccc(N/N=C(\C)c2ccccc2)c1)c1ccccc1	-11.7%	71.8*	-0.6%	144.5*	u
COc1ccc(Br)cc1CN1CCC(N2CCCC2)CC1	-1.3%	-2.0	u	-12.9	9.28µM*
COc1ccc(C2=NN(C(=O)CN3CCCC3)C(c3ccc(OC)cc3)C2)cc1 (configuration not stated)	0.2%	7.8	u	21.6	u
O=C(NC(=S)N1CCCCCC1)c1ccccc1Cl	-2.2%	-3.2	-11.6%	20.5	5.22µM*
CCOC(=O)c1nc2sc3c(c2c(=O)[nH]1)CCC(C)C3 (configuration not stated)	2.1%	4.9	86.0%	-9.0	u
COc1ccc(NC(=O)CCN2CCN(c3ccccc3F)CC2)c(OC)c1	-3.5%	1.8	10.4µM*	x	u
COc1ccc(C(C)(C)C)cc1NC(=O)c1ccoc1C	-3.0%	0.3	11.7µM*	14.7	11.7µM*
CC(Cl)C(=O)c1c[nH]c2ccccc12 (configuration not stated)	4.8%	-2.0	-6.5%	-4.9	u
COc1cccc(C2=CC(=O)C[C@H](c3ccc(Cl)cc3)C2)c1	x	x	u	x	2.94µM*
C/C(=N\NC(=O)CSc1ncccn1)c1ccc2c(c1)OCCO2	9.0%	10.4	u	42.4	27.0%
Cc1cc(/C=C(/C#N)c2cccc(Cl)c2)c(C)n1C	-6.7%	19.2*	u	16.0	36.8%
CCCC(=O)Nc1ccc2nc(SCC(=O)N3CCCC3)sc2c1	-1.2%	16.3	35.5%	20.8	u
CC1CCN(C2=NC(=O)/C(=C/c3ccccc3F)S2)CC1	-1.1%	38.4*	32.4%	68.3*	1.9%[0.00184 µM]
Cc1cc(C)c(S(=O)(=O)N2CCN(c3ccc([N+](=O)[O-])c(NCc4ccco4)c3)CC2)c(C)c1	-0.5%	-2.2	3.7µM*	-10.2	u
COc1ccc(NC(=O)C2CC(=O)N/C(=N/N=C/c3ccccc3)S2)cc1 (configuration not stated)	0.7%	0.4	11.0%	-5.3	5.2%
O=S(=O)(Cc1nnnn1-c1ccccc1)c1ccc(Cl)cc1	2.9%	-1.0	97.5%	-2.3	u
COc1ccc(C2/C(=C(/O)c3ccc(Br)cc3)C(=O)C(=O)N2C)cc1 (configuration not stated)	2.4%	-2.0	0.928µM*	5.5	0.0%
CCc1ccc(NC(=O)CC2C(=O)N(c3ccc(C)cc3)C(=O)N2CCc2ccncc2)cc1 (configuration not stated)	6.7%[11.5 µM]	-4.9	-4.4%	-4.3	14.7µM*
CC(=O)c1ccccc1C(=O)N1CCC(n2nccc2NC(=O)C2CC2)CC1	-0.3%	0.5	u	-7.8	22.8%
CCOc1ccc(-c2nnn(CC(=O)c3ccc4c(c3)OCCO4)n2)cc1OCC	-1.4%	33.6*	14.7µM*	18.2	-11.3%
Cc1ccc(S(=O)(=O)c2c(C)nn(-c3ccccc3)c2OC(=O)c2ccc(Br)o2)cc1	-0.4%	-2.8	-1.0%	1.1	-4.0%
SMILES	LmPK inhibitor	CHX counter	Pf growth 96h	Shiga toxin inh	Pf growth 48h
CCCCC/C=C\C/C=C\C/C=C\C/C=C\CCCC(=O)NCCc1ccc(O)c(O)c1	x	18.7	x	45.4	x
Cc1ccc(/C=C2\SC(=S)N(CCCC(=O)NC3CCCC3)C2=O)cc1	0.5%	-6.8	u	40.4	-18.9%
COc1ccc(CNc2ccc3c(c2)nc(C)n3C)cc1	2.2%	24.8*	x	60.2*	x
O=C(NCCOc1ccccc1)C1CCC(=O)N(Cc2ccc(Cl)cc2)C1 (configuration not stated)	-1.5%	1.2	u	20.1	-0.9%
O=C(CSc1ncc(-c2ccccc2)[nH]1)Nc1ccccc1	2.9%	7.0	x	3.4	6.7%
Cc1cc(C)n(C(C[N+](=O)[O-])c2ccc(Cl)cc2)n1 (configuration not stated)	-1.8%	4.4	x	28.1	u
COc1ccc(S(=O)(=O)N2CCOCC2)cc1NC(=O)c1cccc(-n2cccc2)c1	x	x	u	x	-10.1%
CC(C)Oc1ccc(S(=O)(=O)N2CCOCC2)cc1NC(=O)C1CCC1	x	x	u	x	-11.4%
CCN(C(=O)COC(=O)c1c(C)nn(-c2ccccc2)c1C)C1CCS(=O)(=O)C1 (configuration not stated)	-13.0%	16.2*	111.3%	42.6*	97.6%
CCN(CC)S(=O)(=O)c1ccc(C(=O)C(C#N)c2ccccn2)cc1 (configuration not stated)	2.8%	-1.2	21.0%	18.7	u
Clc1ccc(-c2nnsc2SCc2ccccc2)cc1	-3.1%	43.7*	-20.2%	49.4*	-12.2%
Cc1ccc(C)c(Cn2nnc3c(=O)[nH]c(C4CCCN(C(=O)c5cccs5)C4)nc32)c1 (configuration not stated)	2.9%	-2.8	-0.7%	2.4	u
